Results filed as inconclusive are left out. For some assays here: Potency and affinity values are given separately. Calls of active or inactive are those of the source.
Assays:
[1] = Ebola virus entry assay, ratio channel
[2] = Ebola virus entry assay, green channel fluorescence
[3] = Ebola virus entry assay, blue channel fluorescence
[4] = Ebola virus entry assay, reporter ratio channel; AC50: Channel type: primary unless noted; outcome: Channel type: primary unless noted
[5] = Ebola virus entry assay, blue channel (ratio component)
[6] = Ebola virus entry cell assay, ratio channel
[7] = High-throughput drug toxicity screening in the BPDCN cell line Gen2.2 (AID 1224824); details: Gen2.2 BPDCN cells; at 45.8 µM (top of the series) unless noted;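 note: cells exposed to compounds for 48 h before reading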
Procedure, shortened: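 Gen2.2 cells (500/well) in phenol red-free RPMI with 10% FBS were exposed to compounds for 48 h at 37 °C, 5% CO2. Viability was read by CellTiter-Glo luminescence and normalized to DMSO (100%) and 9.2 uM bortezomib (0%).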

[8] = High-throughput drug toxicity screening in the BPDCN cell line Cal-1 (AID 1224825); details: Cal-1 BPDCN cell viability, qHTS; at 45.8 µM (top of the series) unless noted
Procedure, shortened: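 Percent activity derived from CellTiter-Glo luminescence, scaling DMSO to 100% and 9.2 uM final bortezomib to 0%. BPDCN Cal-1 cells (500/well, RPMI plus 10% FBS) incubated with compounds 48 hours at 37C before reading.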

[9] = qHTS assay for measurement of the activity of small molecule inhibitors on Zika virus induced Caspase-3 activity in human astrocytoma cells (AID 1224859; active = well fitted curve in the direction sought with a large enough effect; an effect the other way counts as inactive or inconclusive); details: SNB-19 ZIKV-induced caspase-3/7, luminescence, 6 h; series mostly up to 45.7 µM
Procedure, shortened: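 Luminescence read-out (Caspase-Glo 3/7, 30 min RT) of caspase activity in SNB-19 cells infected 6 h with ZIKV, 2 FFU/cell, after 1 h compound pretreatment; % inhibition from induction normalised to uninfected (0%) and infected (100%) wells.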

[10] = qHTS Screen of the MIPE 4.0 Collection Against Ewings Sarcoma (TC32) (AID 1259256; active = well fitted curve in the direction sought with a large enough effect; an effect the other way counts as inactive or inconclusive; note: nearly all actives have a fitted effect of over 45% in size); details: TC32 Ewing sarcoma viability, CellTiter-Glo, 48 h; series mostly up to 45.8 µM
Procedure, shortened: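 After a 4 h attachment period in RPMI/5% FBS, cells were pin-dosed with test compounds; DMSO served as negative and 9.2 uM bortezomib (final) as positive control. Luminescent CellTiter-Glo signal at 48 h defined viability.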

[11] = qHTS assay to identify small molecule inhibitors of chordoma cells - UCH-1 (AID 1259355; active = well fitted curve in the direction sought with a large enough effect; an effect the other way counts as inactive or inconclusive; note: nearly all actives have a fitted effect of over 55% in size); details: UCH-1 chordoma viability, CellTiter-Glo, 48 h, combination; series mostly up to 46.1 µM
Procedure, shortened: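 800 cells/well, overnight attach; compounds pinned at 15 concs, then auranofin/camptothecin/doxorubicin/rubitecan/topotecan combo added; 48hr 37 C, 5% CO2; CellTiter-Glo, 30min RT, luminescence.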

[12] = qHTS assay to identify small molecule inhibitors of chordoma cells - UCH-2 (AID 1259356; active = well fitted curve in the direction sought with a large enough effect; an effect the other way counts as inactive or inconclusive); details: UCH-2 chordoma viability, CellTiter-Glo ATP luminescence, 48 h; series mostly up to 46.1 µM
[13] = Ebola virus entry reporter assay, green channel fluorescence

S=P(N1CC1)(N1CC1)N1CC1
inactive: outcome [1] | outcome [2] | outcome [3] | outcome [4] | outcome [5] | outcome [6]

CCCCCCCCCCCCCCCCOP(=O)([O-])OCC[N+](C)(C)C
inactive: outcome [1] | outcome [2] | outcome [4]

NS(=O)(=O)c1cc2c(cc1C(F)(F)F)NC(Cc1ccccc1)NS2(=O)=O (stereo not drawn)
inactive: outcome [1] | outcome [2] | outcome [3] | outcome [4] | outcome [5] | outcome [6]

O=C(O)CCCc1ccc(N(CCCl)CCCl)cc1
11.8%: viability (% of control) [8]
84.6%: cell viability, % of control (lower = more cytotoxic) [7]
inactive: outcome [1] | outcome [2] | outcome [3] | outcome [4] | outcome [5] | outcome [6] | outcome [9] | Potency [10] | outcome [11] | outcome [12]

COc1cc(C(=O)NS(=O)(=O)c2ccccc2C)ccc1Cc1cn(C)c2ccc(NC(=O)OC3CCCC3)cc12
inactive: outcome [1] | outcome [2] | outcome [3] | outcome [4] | outcome [5] | outcome [13] | outcome [6]

NCC[C@H](O)C(=O)N[C@@H]1C[C@H](N)[C@@H](O[C@H]2O[C@H](CN)[C@@H](O)[C@H](O)[C@@H]2O)[C@H](O)[C@@H]1O[C@H]1O[C@H](CO)[C@@H](O)[C@H](N)[C@@H]1O
inactive: outcome [1] | outcome [2] | outcome [3] | outcome [4] | outcome [5] | outcome [13] | outcome [6]

C[C@](N)(Cc1ccc(O)cc1)C(=O)O
inactive: outcome [1] | outcome [2] | outcome [3] | outcome [4] | outcome [5] | outcome [6]

C[N+]1(C)CCCC(OC(=O)C(O)(c2ccccc2)c2ccccc2)C1 (stereo not drawn)
inactive: outcome [1] | outcome [2] | outcome [3] | outcome [4] | outcome [5] | outcome [13] | outcome [6]

COC(=O)c1ccccc1C(=O)c1ccc(OCCN2CCCCC2)cc1
inactive: outcome [2]
active: AC50 [1] 14.1 µM | AC50 [4] 14.1 µM

NCCCCCC(=O)O
inactive: outcome [1] | outcome [2] | outcome [3] | outcome [4] | outcome [6]

NS(=O)(=O)c1cc(C2(O)NC(=O)c3ccccc32)ccc1Cl (stereo not drawn)
inactive: outcome [1] | outcome [2] | outcome [3] | outcome [4] | outcome [5] | outcome [6]

C[C@H](CS)C(=O)N1CCC[C@H]1C(=O)O
inactive: outcome [1] | outcome [2] | outcome [3] | outcome [4] | outcome [5] | outcome [13] | outcome [6]

C/C=C1\[C@H]2C=C(C)C[C@]1(N)c1ccc(=O)[nH]c1C2
inactive: outcome [1] | outcome [2] | outcome [4] | outcome [5]

CCOC(=O)O[C@]1(C(=O)OCCl)CC[C@H]2[C@@H]3CCC4=CC(=O)C=C[C@]4(C)[C@H]3[C@@H](O)C[C@@]21C
inactive: outcome [1] | outcome [2] | outcome [4] | outcome [5]

NS(=O)(=O)c1cc(C(=O)O)cc(N2CCCC2)c1Oc1ccccc1
inactive: outcome [1] | outcome [2] | outcome [4] | outcome [5]

CC(=O)OCC(=O)[C@@]1(O)[C@H](OC(C)=O)C[C@H]2[C@@H]3CCC4=CC(=O)C=C[C@]4(C)[C@@]3(F)[C@@H](O)C[C@@]21C
inactive: outcome [1] | outcome [2] | outcome [4] | outcome [5]

CC1CCc2c(N3CCC(O)CC3)c(F)cc3c(=O)c(C(=O)O)cn1c23 (stereo not drawn)
inactive: outcome [1] | outcome [2] | outcome [4] | outcome [5]

CCCCCCCCCCC[C@@H](C[C@@H]1OC(=O)[C@H]1CCCCCC)OC(=O)[C@H](CC(C)C)NC=O
inactive: outcome [1] | outcome [2] | outcome [4] | outcome [5]

CC(=O)N/N=C/c1ccc([N+](=O)[O-])o1
inactive: outcome [1] | outcome [2] | outcome [4] | outcome [5]

NS(=O)(=O)c1cc2c(cc1Cl)NC(CC1CCCC1)NS2(=O)=O (stereo not drawn)
inactive: outcome [1] | outcome [2] | outcome [4] | outcome [5]

Cc1c(F)c(N2CCNC(C)C2)cc2c1c(=O)c(C(=O)O)cn2C1CC1 (stereo not drawn)
inactive: outcome [1] | outcome [2] | outcome [4] | outcome [5]

CO[C@@]1(NC(=O)CSC[C@@H](N)C(=O)O)C(=O)N2C(C(=O)O)=C(CSc3nnnn3C)CS[C@@H]21
inactive: outcome [1] | outcome [2] | outcome [4] | outcome [5]

O=C(O)c1ccc(S(=O)(=O)N(Cl)Cl)cc1
inactive: outcome [1] | outcome [2] | outcome [4] | outcome [5]

Nc1ccc(N)c([N+](=O)[O-])c1
inactive: outcome [1] | outcome [2] | outcome [4] | outcome [5]

CC(C)(C)NC[C@H](O)COc1cccc2c1CCCC2=O
inactive: outcome [1] | outcome [2] | outcome [4] | outcome [5]

O=C(O)[C@@H]1CSCN1
inactive: outcome [1] | outcome [2] | outcome [4] | outcome [5]

N=C(N)N1CCc2ccccc2C1
inactive: outcome [1] | outcome [2] | outcome [4]

c1ccc2sc(SSc3nc4ccccc4s3)nc2c1
inactive: outcome [1] | outcome [2] | outcome [4] | outcome [5]

OC[C@H]1O[C@@H]2O[C@H]3[C@H](O)[C@@H](O)[C@@H](O[C@H]4[C@H](O)[C@@H](O)[C@@H](O[C@H]5[C@H](O)[C@@H](O)[C@@H](O[C@H]6[C@H](O)[C@@H](O)[C@@H](O[C@H]7[C@H](O)[C@@H](O)[C@@H](O[C@H]8[C@H](O)[C@@H](O)[C@@H](O[C@H]1[C@H](O)[C@H]2O)O[C@@H]8CO)O[C@@H]7CO)O[C@@H]6CO)O[C@@H]5CO)O[C@@H]4CO)O[C@@H]3CO
inactive: outcome [1] | outcome [2] | outcome [4] | outcome [5]

CC(=O)N(CC(O)CO)c1c(I)c(C(=O)NCCO)c(I)c(C(=O)NCC(O)CO)c1I (stereo not drawn)
inactive: outcome [1] | outcome [2] | outcome [4] | outcome [5]

CC(=O)c1cc2ccccc2s1
inactive: outcome [1] | outcome [2] | outcome [4] | outcome [5]

O=C(O)Cc1csc(-c2ccc(Cl)cc2)n1
inactive: outcome [1] | outcome [2] | outcome [4] | outcome [5]

CCCCCCCCCCCCCCCCCC(=O)OCC(O)CO (stereo not drawn)
inactive: outcome [1] | outcome [2] | outcome [4] | outcome [5]

— PubChem BioAssay (NCATS)
